Screening results deposited in PubChem BioAssay by several laboratories.
ERa SRC1 inh: ERα–SRC-1 coactivator interaction inhibitors, primary screen, biochemical, TR-FRET, ERα LBD, estradiol-bound; Estrogen receptor (Homo sapiens), P03372; TR-FRET ER-alpha LBD / SRC-1 peptide; inhibition, % at 25.6 µM; actives 1.7% (n = 86,000); AID 629, 2007; in the data active = inhibition above about 50%;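 note: 0% = receptor plus peptide control and 100% = peptide only without receptor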
ERb coact inh: inhibitors of ERβ-SRC1 coactivator interaction, primary screen, biochemical, TR-FRET, ERβ LBD, SRC-1 peptide. TR-FRET ER-beta LBD / SRC1-Cy5 peptide binding; receptor agonist-loaded with 1 µM estradiol. Estrogen receptor beta (Homo sapiens), Q92731. inhibition, % at 25.6 µM. actives 1.3% (n = 86,000);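 active = compounds whose percent inhibition of the receptor-coactivator binding signal exceeds about 50% in the single-dose screen, limit read from the data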;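 note: 0% = receptor plus peptide wells without compound and 100% = peptide-only wells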
Target sequence (Q92731 whole entry, looked up, the tested form may be a part): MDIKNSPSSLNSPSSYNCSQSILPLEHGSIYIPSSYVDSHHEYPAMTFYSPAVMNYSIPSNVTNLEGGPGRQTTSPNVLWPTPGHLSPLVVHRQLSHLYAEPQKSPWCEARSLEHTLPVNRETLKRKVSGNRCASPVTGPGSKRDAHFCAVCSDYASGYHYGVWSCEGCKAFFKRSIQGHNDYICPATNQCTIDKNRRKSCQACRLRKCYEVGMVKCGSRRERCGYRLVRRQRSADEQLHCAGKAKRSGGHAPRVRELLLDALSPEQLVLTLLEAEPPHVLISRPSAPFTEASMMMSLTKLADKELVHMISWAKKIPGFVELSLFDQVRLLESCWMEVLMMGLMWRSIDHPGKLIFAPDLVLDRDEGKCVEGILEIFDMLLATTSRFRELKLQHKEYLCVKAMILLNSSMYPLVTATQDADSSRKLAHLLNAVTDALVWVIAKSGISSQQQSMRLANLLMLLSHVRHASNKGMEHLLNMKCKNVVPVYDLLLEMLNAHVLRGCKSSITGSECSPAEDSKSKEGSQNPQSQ
ERa SRC1 pot: enhancers of ERα–SRC-1 coactivator binding, primary screen, biochemical, TR-FRET, ERα LBD, low estradiol; Estrogen receptor (Homo sapiens), P03372; TR-FRET ERalpha-LBD/SRC-Cy5 coactivator binding, 2 h; 100 = basal binding, no effect; AID 639, 2007; coactivator binding (% of control), % at 25.6 µM; actives 1.3% (n = 86,000); in the data active = activity above about 200%;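 note: binding measured in presence of low estradiol as agonist stimulus; 0% = peptide alone without receptor and 100% = receptor with peptide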
MRP reversal: reversal of MRP1-mediated doxorubicin resistance, primary screen, H69AR cells, doxorubicin co-treatment; H69AR cells + 2 uM doxorubicin, CellTiter-Glo, 72 h; differential viability (reversal), % at 10 µM; actives 0.04% (n = 85,000);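 active = viability drop by adding the cancer drug above about 55%, with treated viability meeting a 40% cutoff, limit read from the data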;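 note: viability without doxorubicin minus viability with 2 µM doxorubicin for each compound; larger differential means the compound sensitizes cells more to doxorubicin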
MRP1 act: H69AR viability gain despite doxorubicin, primary screen, MRP-1 activator project, H69AR cells, CellTiter-Glo. viability rescue. viability increase, % at 10 µM. actives 0.61% (n = 140,000). AID 799, 2007;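 active = viability gain under doxorubicin at or above a set limit, the compound median plus 3 SD, cut at about 4.7% in these data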;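 note: MRP-1 overexpressing cells given doxorubicin 25 µM after compound pretreatment; 18-22 h compound pretreatment then 72 h with doxorubicin before readout; 0% = doxorubicin-only wells and 100% = vehicle-treated cells without doxorubicin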
* = called active by the depositor; · = no result given; [ ] = dose if it differs, or a comment. Shown are actives, neighbours in structure and some others; about 2.7% of the full set was active somewhere.

SMILES	ERa SRC1 inh	ERb coact inh	ERa SRC1 pot	MRP reversal	MRP1 act
CC1=[N+](C)c2ccc3ccccc3c2C1(C)C	·	·	·	·	-4
COc1ccccc1Cn1c(=O)c2ccccc2n2c(Sc3ncnc4sccc34)nnc12	0	24	259*[fluorescence artefact?]	-1	-7
Cn1c(=O)oc2ccc(C(=O)CSc3nnnn3-c3ccccc3)cc21	17	11	284*[fluorescence artefact?]	0	-3
O=C1CN(C(=O)c2cccs2)c2ccccc2N1	2	14	966*[fluorescence artefact?]	-20	-1
NC(=O)c1c(NC(=O)CN2C(=O)CCC2=O)sc2c1CCCCC2	·	·	·	·	-1
O=C(Cn1nnc(-c2ccccc2NC(=O)c2ccccc2F)n1)NCc1ccco1	29	14	136	15	-4
CN(CC1CCCO1)S(=O)(=O)c1ccc(C(=O)Nc2nc3cc4c(cc3s2)OCO4)cc1 (centres undefined)	63*[fluorescence artefact?]	19	86	-9	·
CCN(CC)CCc1c(C)[nH]c(C(=O)OCc2ccccc2)c1C	96*[fluorescence artefact?]	93*[fluorescence artefact?]	6	4	-1
COc1ccc(OC)c2sc(NC(=O)C3=COCCO3)nc12	-3	-7	106	-4	-1
C/C(N)=C(/C#N)C(=O)CSc1nnc(Nc2cccc(C)c2)s1	91*[fluorescence artefact?]	96*[fluorescence artefact?]	17	11	0
CC(C)Oc1ccc(C2/C(=C(/O)c3ccc(F)cc3)C(=O)C(=O)N2CCCN(C)C)cc1 (centres undefined)	-4	-6	107	-1	·
CC(/C=N/NC(=O)c1cc(-c2cccnc2)nc2c1c(C)nn2-c1ccccc1)=C\c1ccccc1	·	·	·	·	1
COc1ccc(CNc2nc3c(c(=O)n(Cc4ccc(Cl)cc4)c(=O)n3C)n2C)cc1	7	0	132	20	5.5*
CC(=O)c1c(C)[nH]c(C(=O)COC(=O)c2ccc3c(=O)n4c(nc3c2)CCC4)c1C	·	·	·	·	3
Cc1cc(C)cc(-c2nc(-c3ccncc3)no2)c1	10	24	90	14	-1
O=c1[nH]c2ccccc2n2c(-c3ccncc3)nnc12	·	·	·	·	-2
CN1CCN(C(=O)c2cnn3c(C(F)(F)F)cc(-c4cccs4)nc23)CC1	·	·	·	·	-2
CCCN1C(=O)c2cc(C(=O)NCc3cccs3)ccc2C1O (centres undefined)	-3	-2	160	-4	0
N=C1C(c2ccccc2)=C(O)CN1c1ccc2c(c1)OCO2	5	1	107	-10	-2
CCN1CCN(Cc2ccccc2NC(=O)Nc2ccc(C)cc2)CC1	-6	-4	113	-2	-1
CC(C)NC(=O)CSCc1c(F)cccc1Cl	-5	-3	96	-2	0
CCOc1cc(/C=N/NC(=O)c2cc(C)[nH]n2)ccc1OC(=O)c1ccc([N+](=O)[O-])cc1	·	·	·	·	-3
CCCSC1=N/C(=C\C=C\c2ccco2)C(=O)S1	75*[fluorescence artefact?]	63*	62	-10	-2
COc1cccc(/C=N/NC(=O)CNC(=O)c2ccc3c(c2)OCCO3)c1O	·	·	·	·	5.9*
CCc1ccccc1N1CSC2=C(C#N)C(c3cc(OC)c(OC)cc3OC)CC(=O)N2C1 (centres undefined)	-6	0	225*[fluorescence artefact?]	6	-1
SMILES	ERa SRC1 inh	ERb coact inh	ERa SRC1 pot	MRP reversal	MRP1 act
CC(/C=N/NC(=O)c1nn(C)c(C)c1Br)=C\c1ccccc1	·	·	·	·	7.7*
Cc1ccccc1NC(=O)CSc1nnc(-c2ccco2)c(-c2ccco2)n1	71*	72*	58	-14	-3
Cc1ccc(C)c(N2CCN(C(=O)Cc3ccc(-n4c(=O)[nH]c5ccsc5c4=O)cc3)CC2)c1	·	·	·	·	9.6*
CCOc1cc(OCC)cc(C(=O)O)c1	99*[fluorescence artefact?]	10	96	5	-2
C=CCn1c(SCC(=O)c2c(N)n(CCC)c(=O)n(C)c2=O)nc2sc(CC)cc2c1=O	49	37	445*[fluorescence artefact?]	-1	-4
COc1ccc(C)cc1NC(=O)c1cc2c(C)nc3ccccc3c2o1	66*[fluorescence artefact?]	58*[fluorescence artefact?]	204*[fluorescence artefact?]	2	·
COc1ccc(NC(=O)Cn2nnc(C(=O)NCc3ccccc3)c2N)cc1Cl	19	5	176	8	-6
CNc1oc(-c2ccc(C)cc2)nc1P(=O)(c1ccccc1)c1ccccc1	·	·	·	·	7.4*
O=C(Nc1c(-c2ccccc2)nc2sccn12)c1ccccc1	72*[fluorescence artefact?]	71*[fluorescence artefact?]	71	11	-1
CCn1c(C(=O)N2CCCC(C(=O)NCCc3ccc(C)cc3)C2)cc2sccc21 (centres undefined)	-60	-8	100	-26	-1
COc1ccc(OC)c(NC(=S)N2CCC(C(O)(c3ccccc3)c3ccccc3)CC2)c1	·	·	·	·	-2
N#Cc1ccccc1Cn1c(=O)n(CCC(=O)NCc2ccco2)c(=O)c2ccccc21	-9	-4	128	4	-2
COc1cc(OC)nc(-n2ncc(Br)c(Br)c2=O)n1	·	·	·	·	-6
N#CC(C(=O)O)=C1CCCC1	14	20	93	3	-1
Cc1cccc(C)c1NC(=O)C(c1ccc(Cl)cc1Cl)N1CCCCC1 (centres undefined)	·	·	·	·	-2
COc1cccc(-n2c(CN3CCN(c4ccccc4)CC3)nc3ccc([N+](=O)[O-])cc3c2=O)c1	·	·	·	·	-3
CCCCCCn1c(O)c(/C=C2\C=NN=C2c2ccccc2)sc1=S	·	·	·	·	5.3*
O=S(=O)(c1cccc(-c2csc(-c3ccccc3)n2)c1)N1CCOCC1	-4	2	272*	-11	-3
O=C(Nc1ccc(Cl)cn1)c1cc2ccccc2o1	-1	4	102	-10	-1
CCCc1cc2c(=O)c(-c3ccc4c(c3)OCCO4)coc2cc1OS(C)(=O)=O	·	·	·	·	-1
O=C/C(=C\Nc1ccc(Cl)cn1)c1nc2cc(Cl)ccc2o1	88*[fluorescence artefact?]	56*[fluorescence artefact?]	40	6	-3
O=C(CSc1nnc(CCCOc2ccc(Cl)cc2Cl)o1)Nc1ccc(C(=O)O)cc1	·	·	·	·	0
N=c1c(-c2nc3ccccc3[nH]2)cc(C(=O)c2cccs2)nn1-c1ccc(Cl)cc1	90*[fluorescence artefact?]	52*	29	-1	·
O=C(Nc1nc(-c2cccs2)c(-c2cccs2)s1)C1(c2ccccc2)CC1	·	·	·	·	5.2*
COc1cccc(/C=N/NC(=O)c2ccc([N+](=O)[O-])cc2Cl)c1O	·	·	·	·	1
CCC(=O)Nc1cccc(NC(=O)CSc2nnc(C3CC3)n2C)c1	-6	-11	204*	5	1
O=C(Nc1ccc(-c2noc(-c3cccs3)n2)cc1)c1cccnc1	-17	2	364*	-18	-4
